In all, about 410,000 compounds went through this assay and about 490 (0.12%) were called active. A call without a number means that no potency is given here. Roughly 1% stayed inconclusive and do not appear here. Calls come from the whole dose curve; as a rule, active = well fitted inhibition curve with a large enough effect; inconclusive = small, poorly fitted or top-dose-only effect; inactive = flat fitted curve, though single readings scatter. The sample as a whole holds a higher share of actives than the screen did.
biological target: pyruvate kinase (Trypanosoma brucei) (UniProt Q57TT1); assay: qHTS of Trypanosoma Brucei Inhibitors; conditions: TbPYK enzyme, Kinase-Glo Plus ATP luminescence, 45 min; series mostly up to 76.8 µM; note: nearly all actives have a fitted effect of over 50% in size
From the text: Members of the Trypanosomatidae family of parasitic protozoans cause a spectrum of diseases throughout the tropical and subtropical world. Sleeping sickness, caused by two subspecies of Trypanosoma brucei, is endemic to areas of sub-Saharan Africa, while Chagas' disease, a manifestation of Trypanosoma cruzi infection, is prevalent throughout Central and South America. In addition, many species of Leishmania are responsible for a range of cutaneous and visceral diseases, causing ulcers, destructive lesions and kalaazar, a lethal infection of the viscera. These diseases cause severe public health and economic burdens on populations that are often already caught in a tragic cycle of poverty, poor nutrition and disease. Collectively, parasites of the trypanosomatid family infect 30 million people worldwide (~500 million live in endemic areas), and account for ~130K deaths annually. Existing treatments have developed little in the past 50 years, and suffer from toxicity, poor efficacy and resistance; the goal of this project is to develop lead drugs that will be suitable for entry into pre-clinical trials.
Glycolysis in axenically cultured T. cruzi, representing the intracellular pathogenic stage, is also essential for these parasites. {Engel, 1987} This project aims to discover and optimize selective inhibitors of the glycolytic enzyme pyruvate kinase (PYK) from Trypanosoma brucei, the parasite that causes sleeping sickness. […] Trypanosomatid PYKs show significant differences from their human counterparts including only 47-50% sequence identity and different allosteric and activation properties.{Callens, 1992} To this end, a qHTS was done against the MLSMR to discover inhibitors.
NIH Molecular Libraries Probe Production Network [MLPCN]
NIH Chemical Genomics Center [NCGC]
PI Name: Malcolm Walkinshaw, University of Edinburgh
2 uL of TbPYK/substrate buffer (columns 1-3, 5-48) are dispensed into Greiner white solid bottom 1536-well assay plates; column 4 receives only TEA buffer as 0x TbPYK controls. Compounds are then transferred via Kalypsys pin tool equipped with 1536-pin array (10 nL slotted pins, V&P Scientific, San Diego, CA). Following addition of compound, 2 uL of ADP (130 uM final concentration, all columns) is added to initiate the reaction. The plates are then incubated at room temperature for 45 minutes. Kinase-Glo Plus reagent is added (3 uL) and plates incubated for 10 minutes, before being transferred to a ViewLux high-throughput CCD imager (PerkinElmer) wherein single end-point measurements of luminescence are acquired using a clear filter. All reagents are diluted in an assay buffer consisting of 50 mM TEA (pH 7.2), 100 mM KCl, 10 mM MgCl2, 0.05% BSA and 0.01% Tween-20.
All screening operations will be performed on a fully integrated robotic system (Kalypsys, San Diego, CA) containing one RX-130 and two RX-90 anthropomorphic robotic arms (Staeubli, Duncan, SC). Library plates will be screened starting from the lowest and proceeding to the highest concentration. Vehicle-only plates, with DMSO being pin-transferred to columns 5-48, will be inserted uniformly at the beginning and the end of each library in order to monitor and record any shifts in the background, which can be affected by reagent dispensers or loss in enzyme activity over time. Screening data will be corrected, normalized, and concentration-effect relationships will be derived by using publicly-available curve fitting algorithms developed in-house (http://ncgc.nih.gov/pub/openhts).
Potency is the fitted concentration of half-maximal effect.

| SMILES | Potency |
| --- | --- |
| O=S(O)CNc1ccc(S(=O)(=O)c2ccc(NCS(=O)O)cc2)cc1 | inactive |
| O=C(c1cc(C(F)(F)F)cc(C(F)(F)F)c1)N1CCC2(CCCN(c3ccccn3)C2)CC1 | inactive |
| CCOc1ccc(NC(=O)CC2C(=O)N(c3cccc(OC)c3)C(=O)N2C2CCCCC2)cc1 (configuration not stated) | inactive |
| C[C@]12CC[C@@H]3c4ccc(O)cc4C[C@@H](CCCCCCCCCS(=O)CCCC(F)(F)C(F)(F)F)C3[C@@H]1CC[C@@H]2O (some centres not stated) | inactive |
| O=C(c1cc(C(F)(F)F)cc(C(F)(F)F)c1)N1CCC[C@@]2(CCN(c3ccccn3)C2)C1 | inactive |
| O=C(Nc1cccc(F)c1)N1CCC2(CC1)CCN(S(=O)(=O)c1ccccc1)CC2 | inactive |
| CC1N=C(N)OC1c1ccccc1 (configuration not stated) | inactive |
| CCC1(c2ccccc2)C(=O)NC(=O)N(C)C1=O (configuration not stated) | inactive |
| O=C(c1ccco1)N1CCC2(CC1)CN(c1ncccn1)C2 | inactive |
| O=C1C=CC(=O)N1c1ccc(N2CCCCC2)cc1 | 10 µM (active) |
| c1ccc(CN2CC[C@@]3(CCCNC3)C2)cc1 | inactive |
| CCOC(=O)C1CCCN(S(=O)(=O)c2cc(-c3cc(C)no3)ccc2OC)C1 (configuration not stated) | inactive |
| Cc1cn([C@H]2CC(F)[C@@H](CO)O2)c(=O)[nH]c1=O (some centres not stated) | inactive |
| COc1cccc(Cn2c(=O)c(C)nc3cnc(Oc4ccccc4)nc32)c1 | inactive |
| COc1ccc(-c2oc3cc(OC)ccc3c2C(=O)c2ccc(C#N)cc2)cc1 | inactive |
| O=C(c1cnccn1)N1CCC2(CCN(Cc3cc(C(F)(F)F)cc(C(F)(F)F)c3)CC2)CC1 | inactive |
| CCCCCCCCCc1ccc(OCCOCCOCCOCCOCCOCCOCCOCCOCCO)cc1 | inactive |
| O=C(O)CCC(=O)O | inactive |
| N#Cc1ccc(CN2CCCC3(CCN(C(=O)c4ccco4)CC3)C2)cc1 | inactive |
| CC(C)(O/N=C(\C(=O)N[C@@H]1C(=O)N2C(C(=O)[O-])=C(C[n+]3ccccc3)CS[C@@H]12)c1csc(N)n1)C(=O)O | inactive |
| COc1ccc(-n2c(C)csc2=S)cc1 | inactive |

| SMILES | Potency |
| --- | --- |
| COc1cc2c(cc1OC)[C@@H](Cc1cc(OC)c(OC)c(OC)c1)[N+](C)(CCCOC(=O)CC/C=C/CCC(=O)OCCC[N+]1(C)CCc3cc(OC)c(OC)cc3[C@H]1Cc1cc(OC)c(OC)c(OC)c1)CC2 (some centres not stated) | inactive |
| COc1ccnc(C[S@@](=O)[C@@H]2Nc3ccc(OC(F)F)cc3N2)c1OC | inactive |
| O=c1c(-c2ccc(F)c(F)c2)nc2cncnc2n1-c1ccccc1 | inactive |
| CCC[C@H]1C(=O)N2C(N(C)C)=Nc3ccc(C)cc3N2C1=O | inactive |
| O=c1c(CCc2ccccc2)nc2cncnc2n1C1CC1 | inactive |
| CC(=O)Oc1ccc2c3c1OC1C(OC(C)=O)C=CC4[C@@H](C2)N(C)CC[C@]314 (some centres not stated) | inactive |
| Cc1cccc([C@H](C)c2cnc[nH]2)c1C | inactive |
| O=C(c1ccncc1)N1CCC2(CCCN(C(c3ccccc3)c3ccccc3)C2)CC1 | inactive |
| COc1ccc(-c2nc3cnc(Oc4ccccc4)nc3n(Cc3cccs3)c2=O)cc1 | inactive |
| COc1cccc(Cn2c(=O)c(-c3cc(F)cc(F)c3)nc3cnc(OC)nc32)c1 | inactive |
| COc1ccc(NC(=O)N2CC3(CCN(C(=O)c4cccn4C)CC3)C2)cc1 | inactive |
| CCc1cc(-c2n[nH]c(=S)n2CC(C)C)cs1 | 3.16 µM (active) |
| COCCn1c(=O)c(-c2cc(F)cc(F)c2)nc2cnc(N3CCNCC3)nc21 | inactive |
| O=C(Nc1cccc(F)c1)N1CC[C@@]2(CCCN(C(=O)Oc3ccccc3)C2)C1 | inactive |
| Oc1ccc(Cl)c2c1CCC2 | inactive |
| C[C@H]1C[C@H]2[C@@H]3CCC4=CC(=O)C=C[C@]4(C)[C@@H]3C(=O)C[C@]2(C)[C@@]1(O)C(=O)CO | inactive |
| COc1ccc(CNc2nc(-c3ccc(Cl)cc3)cc(C(F)(F)F)n2)cc1 | inactive |
| CC(=O)NC(=O)c1ccccc1O | inactive |
| C=C1C(=CC=C2CCC[C@@]3(C)[C@@H]2CC[C@H]3[C@H](C)CCCC(C)C)C[C@@H](O)C[C@@H]1O | inactive |
| CS(=O)(=O)N1CCC2(CCN(c3ccncc3)CC2)CC1 | inactive |
| O=C(c1ccco1)N1CCC2(CC1)CCN(c1ncccn1)CC2 | inactive |

| SMILES | Potency |
| --- | --- |
| CC(=O)N1CCC2(CC1)CCN(c1ccncc1)CC2 | inactive |
| CNC(C)[C@@H](O)c1ccccc1 (some centres not stated) | inactive |
| CC(=O)OC1C([N+]2(C)CCCCC2)C[C@H]2C3CC[C@H]4C[C@H](OC(C)=O)C([N+]5(C)CCCCC5)CC4(C)C3CCC12C (some centres not stated) | inactive |
| COc1cc(OC)c(-n2cc(-c3ccc(Cl)cc3)[nH]c2=O)cc1Cl | inactive |
| CCC(CCC(C)C1CCC2C3CC=C4CC(O)CC[C@@]4(C)C3CC[C@@]12C)C(C)C (some centres not stated) | inactive |
| COc1ccc(-c2cn(-c3ccc(C)cc3)c(=O)n2CC(=O)Nc2ccc(OC)c(OC)c2)cc1 | inactive |
| FC(F)(F)C1CCCN(c2nsc3ccccc23)C1 (configuration not stated) | 6.31 µM (active) |
| O=C(c1ccco1)N1CCC[C@@]2(CCN(Cc3nccs3)C2)C1 | inactive |
| CC1(C)OC[C@@H](COC(=O)CCc2ccc(OC[C@@H](O)CNCCNC(=O)N3CCOCC3)cc2)O1 | inactive |
| COc1ccc(-n2c(=O)c(-c3cn(C)c4ccccc34)nc3cnc(OC)nc32)cc1 | inactive |
| C/C=C1\C2C=C(C)CC1(N)c1ccc(=O)[nH]c1C2 (configuration not stated) | inactive |
| NC(=O)C(=O)N/N=C/c1ccc([N+](=O)[O-])o1 | inactive |
| CC(C)NC(=O)N1CCC2(CC1)CCN(C(=O)c1cccn1C)CC2 | inactive |
| COCCn1c(=O)c(CCc2ccccc2)nc2cnc(N3CCNCC3)nc21 | inactive |
| COc1ccc(Oc2ncc3nc(-c4ccc(F)cc4)c(=O)n(C)c3n2)cc1 | inactive |
| CC1(C)O[C@@H]2C[C@@H]3[C@H]4C[C@@H](F)C5=CC(=O)C=C[C@]5(C)[C@@]4(F)[C@@H](O)C[C@]3(C)[C@]2(C(=O)CO)O1 | inactive |
| CCNc1ncc2nc(CCc3ccccc3)c(=O)n(-c3ccc(OC)cc3)c2n1 | inactive |
| Cn1cccc1C(=O)N1CCC2(CC1)CN(c1cccc(-c3ccccc3)c1)C2 | inactive |
| Cc1nnc(C(=O)NC(C)(C)c2nc(C(=O)NCc3ccc(F)cc3)c(O)c(=O)n2C)o1 | inactive |
| CC(=O)CC(c1ccccc1)C1C(=O)Oc2ccccc2C1=O (configuration not stated) | inactive |
